Bioassay records: PubChem, National Center for Advancing Translational Sciences (NCATS)
ALOX12 inh = inhibitors of human 12S-lipoxygenase ALOX12; P18054; purified 12hLO, xylenol orange hydroperoxide absorbance; Potency, µM (doses to about 108 µM), most hits filed as inhibitors; 580,000 compounds, 1.1% hits
Target sequence (P18054 whole entry, looked up): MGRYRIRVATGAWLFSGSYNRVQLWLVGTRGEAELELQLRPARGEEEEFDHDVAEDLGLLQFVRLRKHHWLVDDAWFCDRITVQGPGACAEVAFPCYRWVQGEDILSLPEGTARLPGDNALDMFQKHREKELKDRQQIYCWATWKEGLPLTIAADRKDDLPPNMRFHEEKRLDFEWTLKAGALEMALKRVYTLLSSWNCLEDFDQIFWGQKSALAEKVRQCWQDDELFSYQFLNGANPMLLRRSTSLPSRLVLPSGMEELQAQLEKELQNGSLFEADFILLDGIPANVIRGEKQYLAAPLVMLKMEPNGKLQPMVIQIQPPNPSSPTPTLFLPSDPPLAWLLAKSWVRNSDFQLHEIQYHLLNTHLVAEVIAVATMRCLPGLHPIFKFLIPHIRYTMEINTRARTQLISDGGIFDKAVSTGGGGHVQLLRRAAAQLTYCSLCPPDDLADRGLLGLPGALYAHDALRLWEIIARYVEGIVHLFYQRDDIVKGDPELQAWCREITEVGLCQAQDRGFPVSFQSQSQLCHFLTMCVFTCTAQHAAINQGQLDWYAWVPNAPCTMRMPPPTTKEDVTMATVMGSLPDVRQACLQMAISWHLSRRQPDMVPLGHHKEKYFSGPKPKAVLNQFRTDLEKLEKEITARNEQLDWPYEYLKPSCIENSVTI
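Hydroperoxide product was detected by ferrous iron/xylenol orange as the 573 to 405 nm absorbance ratio. Arachidonic acid at 40 uM (final) was turned over for 30 min at room temperature by 150 nM human 12hLO, pH 7.0 Hepes buffer, after 15 min compound preincubation.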
IL1B secr inh = inflammasome signaling inhibition, IL-1 beta readout. THP-1 LPS/ATP IL-1B secretion, AlphaLISA, 16 h; hits give low values. activity change, % at 57.5 µM. 360,000 compounds, 4.7% hits. AID 743279; in the data active means activity change below about -50%; inconclusive means mostly about -30% to -49%
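THP-1 cells pretreated 1 hr with compounds (up to 57.5 uM final), then stimulated with LPS (250 ng/mL final) plus ATP (1.25 mM final); secreted IL-1B measured by AlphaLISA after 16 hr, decreased signal indicating inhibition.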
HT1080NT lethal = kills 2HG-producing HT-1080-NT fibrosarcoma cells; HT-1080-NT fibrosarcoma viability, CellTiter-Glo ATP luminescence, 48 h; Potency, µM (highest dose often 46.1 µM), actives largely listed as cytotoxic; 360,000 compounds, 1.6% hits; AID 686970;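 further: NT is the 2HG producing partner of a matched IDH1 knockdown line; nearly all actives have a fitted effect of over 55% in size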
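Viability by CellTiter-Glo luminescence after 48 h compound exposure at 37C of HT-1080-NT cells (750/well, RPMI, 5% FBS). % activity scaled between DMSO wells and medium-only wells, then curve-fitted and categorized by curve class.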
HT1080 IDH1KD tx = HT-1080 IDH1 knockdown cell toxicity (counter line) | 360,000 compounds, 2% hits | AID 686971 | HT-1080 IDH1 knockdown viability, ATP luminescence, 48 h | Potency, µM (titrated, usually from 46.1 µM), most hits filed as cytotoxic
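Cytotoxicity counter-line: IDH1KD HT-1080, 48 h, CellTiter-Glo. Curves classed by r2, magnitude and activity.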
TDP1 cell CPT = growth inhibition of DT40 Tdp1-/-;hTDP1 cells with camptothecin (screen for TDP1 inhibitors); chicken DT40 Tdp1-/-;hTDP1 cells + 20 nM CPT, ATP luminescence, 48 h; Potency, µM (highest dose often 46.2 µM), hits mostly inhibitors; AID 686979; 420,000 compounds, 12% hits; further: nearly all actives have a fitted effect of over 55% in size
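Cell growth measured by CellTiter-Glo luminescence after a minimum 48 h, 37 C compound exposure with 20 nM CPT in Tdp1-knockout DT40 cells stably expressing hTDP1, seeded 400/well; qHTS titration format.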
TDP1 cell noCPT = qHTS for Inhibitors of human tyrosyl-DNA phosphodiesterase 1 (TDP1): qHTS in cells in absence of CPT; DT40 Tdp1-/- hTDP1 cells, no CPT, ATP luminescence, 48 h; Potency, µM (titrated, usually from 46.2 µM), actives largely listed as inhibitors; 420,000 compounds, 15% hits; further: nearly all actives have a fitted effect of over 55% in size
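Growth kinetics read by CellTiter-Glo luminescence after ≥48 hr at 37 °C. Cells: DT40 Tdp1-/- stably carrying human TDP1, 400 per well, compound exposure in the absence of CPT (DMSO vehicle).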
Hits are given with their value; . = inactive; ? = inconclusive; / = no result given; ! = not active in a repeat. The entries come from a sample that favours hits as a whole. Unless noted, the call rests on the fitted dose curve; in most records, active means well fitted curve in the direction sought with a large enough effect; inconclusive means small, poorly fitted or top-dose-only effect, or another doubt; inactive means no such curve, though single readings can be large; an effect the other way counts as inactive or inconclusive.

SMILES	ALOX12 inh	IL1B secr inh	HT1080NT lethal	HT1080 IDH1KD tx	TDP1 cell CPT	TDP1 cell noCPT
Cc1ccc(NC(=O)C2CCCN(c3nnc(-n4c(C)ccc4C)s3)C2)cc1Cl (stereo not drawn)	.	/	/	/	?	21µM
CCCCOc1ccc(/C=C(\C#N)C(=O)NC2CC2)cc1	?	.	.	.	?	29µM
COC(=O)C1=C(C)N(Cc2ccccc2C(F)(F)F)C(=NCc2ccccc2C(F)(F)F)NC1c1ccc(F)cc1 (stereo not drawn)	.	/	/	/	/	/
Cc1cc(/C=C2/NC(=O)NC2=O)c(C)n1-c1ccc(N2CCOCC2)cc1	.	.	.	.	?	?
CC(OC(=O)c1ccccc1O)C(=O)Nc1cccc(Cl)c1 (stereo not drawn)	.	.	.	.	.	13µM
O=C(c1ccc2c(c1)N(Cc1cccc(Cl)c1)C(=O)c1ccccc1S2(=O)=O)N1CCc2ccccc21	.	/	/	/	2.06µM	1.64µM
COc1ccc(C(=O)C2CC(=O)Nc3c2c(C)nn3-c2ccc(C)c(C)c2)cc1 (stereo not drawn)	.	/	/	/	/	/
CCn1c(SCC(=O)Nc2nnc(C)s2)nc2c(c1=O)SC(C)C2 (stereo not drawn)	.	.	.	.	.	?
CCn1c(=O)c(C(=O)Nc2ncccc2O)c(O)c2ccccc21	.	.	.	.	.	.
CCOc1ccccc1OCCCC(=O)NC1CCCc2ccccc21 (stereo not drawn)	.	.	.	.	?	?
O=C(Nc1ccc(SC(F)F)cc1)c1n[nH]c(=O)c2ccccc12	.	/	/	/	/	/
COC(=O)C(C)Sc1nnc2cc(C)c3cc(C)cc(C)c3n12 (stereo not drawn)	.	/	/	/	.	.
O=C(c1ccn[nH]1)N(CC1CCN(Cc2ccccc2F)CC1)CC1CCCO1 (stereo not drawn)	.	/	/	/	/	/
Cc1ccc(C)c(C(=O)CCC(=O)N2CCc3sccc3C2c2cccs2)c1 (stereo not drawn)	.	/	/	/	/	/
COCC(=O)N1CCN(C(C)=O)C[C@@H]1C(=O)N[C@H](C)C(=O)OC	.	/	/	/	/	/
O=C(c1ccccc1F)N1CCCC(c2nn(-c3ccccc3)c(=O)[nH]2)C1 (stereo not drawn)	.	/	/	/	/	/
O=[N+]([O-])c1cccnc1S(=O)(=O)c1ccccc1	.	-97	12µM	18µM	0.92µM	0.82µM
CCOc1ccc(OCCOC(=O)Cc2coc3cc4c(cc23)CCC4)cc1	.	/	/	/	/	/
CC(=O)Nc1ccc(C(=O)N2CCCCC2c2cc(C(=O)Nc3ccccc3)no2)cc1 (stereo not drawn)	.	.	.	.	.	.
N#CCCn1cc(/C=N/O)c(-c2ccc(Cl)cc2)n1	?	.	.	.	.	.
Cc1ccccc1-c1cc(C(=O)NCc2cccc(C(F)(F)F)c2)nn1CC1CC(c2cccc([N+](=O)[O-])c2)=NO1 (stereo not drawn)	.	.	.	.	?	23µM
O=C(CSc1ccccn1)Nc1ccc2c(c1)CCC2	.	.	.	.	.	.
Cc1nnc(NC(=O)CSc2nc3c(c(=O)n2CCc2ccccc2)SC(C)C3)s1 (stereo not drawn)	.	.	.	.	.	.
CCOC(=O)c1c(C)oc2ccc(O)c(CN(C)C)c12	?	.	.	.	.	?
CN(C)CCN(Cc1ccccc1F)C(=O)c1ccc(S(C)(=O)=O)cc1	.	/	/	/	/	/
SMILES	ALOX12 inh	IL1B secr inh	HT1080NT lethal	HT1080 IDH1KD tx	TDP1 cell CPT	TDP1 cell noCPT
CCN(CC)c1ccc(NC(=O)C2COc3ccc(OC)cc3C2)c(C)c1 (stereo not drawn)	.	/	/	/	0.581µM	1.03µM
Cc1ccccc1C(=O)NC(=S)Nc1cccc(NC(=O)C(C)C)c1	.	.	.	.	.	?
CC(=O)c1cccc(NC(=O)c2ccc(-c3c(C)noc3C)c3ccoc23)c1	?	.	.	?	16.4µM	?
Brc1ccc(CNc2ccc3ncccc3c2)cc1	.	.	.	.	21µM	12µM
C/C(=N\Nc1cc(C)nc(-c2ccccc2)n1)c1cccc([N+](=O)[O-])c1	.	.	.	.	21µM	?
CCOc1ccc(OCC)c(Nc2cc(C)nc3nc(C)nn23)c1	?	.	.	.	18.4µM	?
CC1(C)CC2CC(C)(CN2S(=O)(=O)c2ccc(C(=O)Nc3ccc(Cl)c(S(=O)(=O)N4CCOCC4)c3)cc2)C1 (stereo not drawn)	.	.	.	.	3.26µM	3.66µM
CCOc1ccc2oc(-c3ccccc3)c(C(=O)N3CCN(C)CC3)c2c1	.	.	.	.	23µM	?
CNc1nc(-c2ccccc2C)nc2ccccc12	39.8µM	/	/	/	?	.
O=C(NNS(=O)(=O)c1ccc([N+](=O)[O-])cc1)c1ccc([N+](=O)[O-])cc1	.	.	.	.	.	.
Cc1nc(N=Nc2cc(S(=O)(=O)O)ccc2S(=O)(=O)O)c(COP(=O)(O)O)c(C=O)c1O	.	/	/	/	.	.
Cc1ccc2[nH]c(=O)c(CN(CC3CCCO3)C(=S)NCc3ccco3)cc2c1 (stereo not drawn)	.	?	.	.	?	21µM
Cc1oc(-c2cccc(Cl)c2)nc1CN1CCC(C(=O)NCCCN2CCN(c3ccccc3F)CC2)CC1	.	/	/	/	2.9µM	3.7µM
N#C/C(=C\c1ccc(-c2ccccc2F)o1)c1nc2ccccc2[nH]1	.	/	/	/	/	/
COc1ccc2oc(C(=O)N(Cc3ccco3)Cc3cccs3)c(C)c2c1	.	.	.	.	?	?
CCc1ccc(CN(Cc2ccco2)C(=O)c2cc(-c3ccc(Cl)cc3)on2)cc1	.	/	/	/	?	15µM
O=C(C[C@H]1C=C[C@@H](NS(=O)(=O)c2ccccc2)[C@@H](CO)O1)NCc1ccc(Cl)c(Cl)c1	.	.	.	.	?	18µM
CC(C)CC(c1nnnn1C(C)(C)C)N1CCN(Cc2ccccc2)CC1 (stereo not drawn)	10µM	.	.	.	.	?
O=C(NC1CCCCC1)[C@@H]1C[C@@H](O)CN1C1CCN(C(=O)C2CCOCC2)CC1	.	/	/	/	/	/
Cc1[nH]c2ccccc2c1N=Nc1ccc(F)cc1	?	?	20.6µM	?	?	?
COc1ccc(C(=O)N2CCCC(c3nc(-c4cccs4)no3)C2)cc1 (stereo not drawn)	.	.	.	.	?	?
C[C@@H]1CN([C@@H](C)CO)C(=O)c2cc(NC(=O)Nc3ccccc3)ccc2O[C@H]1CN(C)C(=O)Nc1cccc2ccccc12	/	.	.	.	13µM	18µM
O=C(NCCc1c[nH]c2ccccc12)c1cnc2c(c1)N(C(=O)CCc1ccccc1)CCC2	.	/	/	/	/	/
